# From PubChem BioAssay AID485297 (National Center for Advancing Translational Sciences (NCATS), 2010)
# Among all 320,000 compounds or so, about 9,100 (2.8%) were called active. Entries that show only a call come without a potency. Inconclusive results (about 3%) are left out. The call rests on the fitted dose curve; in most records, active means well fitted activation curve with a large enough effect; inconclusive means small, poorly fitted or top-dose-only effect; inactive means no such curve, though single readings can be large or run the other way. For the sample, actives were picked, then their nearest neighbours and some compounds at random.
# Test: qHTS Assay for Rab9 Promoter Activators; further: nearly all actives have a fitted effect of over 60% in size
# Conditions: Huh7 Rab9 promoter-luciferase reporter, luminescence, 24 h; series mostly up to 9.22 µM
# In short: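 Cell-based reporter: Huh7 stable for Rab9 promoter-driven luciferase, plated in reduced-serum medium with 10% FBS at 1500 cells/well, compound-treated 24 h at 37 °C, luminescence read after 10 min reagent.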
# Potency means the concentration at half of the fitted maximal effect.
SMILES,Potency,"activation, negative = inhibition"
O=C(NNC(=O)c1cc(S(=O)(=O)N2CCCCC2)ccc1Cl)c1ccccc1O,inactive,
NC1CCN(O)C1=O (stereo not drawn),inactive,
O=C1c2ccccc2C(=O)N1CCC#Cc1ccc2cc(C3(O)CCCCC3)oc(=O)c2c1,inactive,
Cc1cccc(N(C)C(=O)CN2C(=O)COc3ccc(S(=O)(=O)N4CCCCCC4)cc32)c1,inactive,
COc1ccc(C(=O)N2CCN(c3ncccn3)CC2)cc1S(=O)(=O)N1CCOCC1,inactive,
Cn1c(CN2CCOCC2)nc2cc(NC(=O)c3ccc(Cl)cc3)ccc21,inactive,
Cc1ccc(N/C=C/C(=O)c2ccccc2)cc1C,562 nM (active),
Cc1cccc(C)c1OC(=O)CSc1nnc(-c2ccccc2)o1,inactive,
O=C(/C=C/NCc1ccc(F)cc1)c1ccccc1,inactive,
O=C(NNC(=O)c1ccc(-n2cncn2)c([N+](=O)[O-])c1)c1ccccc1,inactive,
CC(=O)Nc1ccc(S(=O)(=O)Nc2cccc(NC(=O)C(C)(C)C)c2)cc1,inactive,
O=C(OCc1ccc([N+](=O)[O-])cc1)c1ccccn1,inactive,
Cc1ccccc1NC(=O)Cc1nc(COC(=O)c2cccnc2Cl)cs1,inactive,
CCN(C(=O)COC(=O)Cc1c(F)cccc1Cl)c1c(N)n(Cc2ccccc2)c(=O)[nH]c1=O,inactive,
CC(=O)Nc1ccc(/C=C/C(=O)c2ccccc2)cc1,3980 nM (active),
COc1ccccc1C(CNC(=O)c1cccc(S(=O)(=O)Nc2ccc(F)cc2)c1)N(C)C (stereo not drawn),inactive,
CC1(C)CC(=O)C=C(c2ccc(Cl)c(C(F)(F)F)c2)C1,inactive,
Cc1ccc(C(=O)CN2C(=O)NC3(CCOc4ccccc43)C2=O)s1 (stereo not drawn),inactive,
O=C(CCC(=O)c1ccccc1)NCc1cccc(C(F)(F)F)c1,inactive,
Cc1nc(NC(=O)c2ccc3c(c2)OCCO3)ccc1Br,562 nM (active),
O=C(Nc1ccc(Cl)cc1)OCc1cc(-c2ccccc2)on1,inactive,
Cc1cccc2cc3c(N)c(C(=O)N4CCCc5ccccc54)sc3nc12,inactive,

SMILES,Potency,"activation, negative = inhibition"
O=C(Nc1ccc2oc(-c3ccc4ccccc4c3)nc2c1)c1cccs1,1260 nM (active),
Cc1c(C(C)CCCO)oc(=O)c2c1Oc1c(C)c(C(C)C[C@@H](C)O)oc(=O)c1C2 (stereo partly drawn),inactive,
O=C(NCCN1CCOCC1)c1cccc(S(=O)(=O)Nc2ccc(F)cc2)c1,inactive,
CCCCNC(=O)Cn1nc(C)c(S(=O)(=O)N2CCOCC2)c1C,inactive,
Cc1ccc(S(=O)(=O)Cc2cc(-c3ccc(Cl)cc3)no2)cc1,inactive,
O=C(Nc1ccccc1)Nc1nc2ccccc2s1,1120 nM (active),
O=C1C(C=NCC2CCCO2)=C(O)c2ccccc21 (stereo not drawn),2820 nM (active),
O=C(CSc1nc2[nH]c(=O)[nH]c(=O)c2s1)Nc1cccc(F)c1,inactive,
O=C(Cn1cc(C(=O)c2cccs2)c2ccccc21)NCc1cccs1,inactive,
COc1ccc(N2C(=O)CC(Nc3ccc(F)cc3)C2=O)c([N+](=O)[O-])c1 (stereo not drawn),inactive,
CC(C)CNC(=O)c1cc(-c2ccc(Br)cc2)on1,3550 nM (active),
CC1(C)CC(=O)C=C(c2cccc3c2Oc2ccccc2S3)C1,inactive,
O=C(COC(=O)c1ccc2c(c1)OCCO2)NCc1ccccc1,inactive,
COc1ccc(OC)c(NC(=O)c2cnn(-c3ccccc3Cl)c2NC(=O)c2ccco2)c1,inactive,
Cc1cccc(-c2noc(CCC(=O)NC3CCCC3)n2)c1,inactive,
CC(=O)c1cccc(S(=O)(=O)N2CCC(n3nnc4cc(F)ccc43)CC2)c1,inactive,
CC(=O)Nc1ccc(C(=O)Nc2nc(-c3cc(C)n(Cc4ccccc4)c3C)cs2)cc1,inactive,
COc1ccc(/C=N/Nc2ccccc2C(=O)O)cc1,89.1 nM (active),
O=C(NCc1cccnc1)c1cccc(-c2cc3ccccc3oc2=O)c1,,-2.68% [at 1.84 µM] (inactive)
Cc1ccc(C(=O)OCc2nc(N)nc(Nc3ccccc3C)n2)cc1,inactive,
COc1ccc(/C=N/Nc2nc3ccccc3o2)cc1OC,1000 nM (active),
Cc1[nH]n(-c2cccc(Cl)c2)c(=O)c1-c1ccc(Cl)cc1,inactive,

SMILES,Potency,"activation, negative = inhibition"
Cn1c2cc(B(O)O)sc2c2cnn(Cc3ccccc3F)c(=O)c21,inactive,
COc1cc(SC)ccc1C(=O)N(Cc1ccccc1)c1ccccc1,inactive,
COc1ccccc1/C=C1\SC(=O)N(CCC(=O)N(C)C2CCS(=O)(=O)C2)C1=O (stereo not drawn),inactive,
COc1cccc(NC(=O)CN(C)C(=O)/C=C/c2cn(-c3ccccc3)nc2-c2cccs2)c1,inactive,
COC(=O)Cn1cc(C(=O)c2cccs2)c2ccccc21,inactive,
NNC(=O)c1ccc(Cl)cc1Cl,inactive,
Cc1ccc(C(=O)Cn2cc([N+](=O)[O-])nc2C)cc1,inactive,
CC(C)c1ccc(Nc2ncccc2C#N)cc1,3550 nM (active),
COc1ccc(N(CCC(=O)NCCc2ccccc2)S(=O)(=O)c2ccc(C)cc2C)cc1,inactive,
CN(C)C(CNC(=O)c1ccc(OCc2cn3ccccc3n2)cc1)c1ccco1 (stereo not drawn),inactive,
CCC(=O)NC(=S)Nc1ccc(NC(=O)c2ccco2)c(Cl)c1,inactive,
COc1ccc(CCC(=O)N2CCN(S(=O)(=O)c3ccc(OC)cc3)CC2)cc1,inactive,
O=C(CN1CCN(S(=O)(=O)c2cccc(Cl)c2)CC1)N1CCCCC1,inactive,
NC(=O)COC(=O)/C=C/c1ccc2ccccc2n1,inactive,
O=C(NC1CCCC1)c1cc(-c2ccccc2)on1,2000 nM (active),
CCCN(CCC)CC(O)COc1ccccc1C(=O)Nc1ccccc1 (stereo not drawn),inactive,
CN(C)c1nc(-c2cccnc2)nc(-c2ccc(Cl)cc2)c1C#N,inactive,
CN(C(=O)CSc1nnc(-c2ccc3c(c2)OCO3)o1)C1CCS(=O)(=O)C1 (stereo not drawn),inactive,
O=C(NCC1CCCO1)c1cc2c(s1)CCCC2 (stereo not drawn),2510 nM (active),
Cc1cc2nc(C)n(CCCNC(=O)Nc3ccccc3)c2cc1C,inactive,
Cc1cc(NC(=O)COc2ccc([N+](=O)[O-])cc2)no1,inactive,
O=C(COC(=O)c1ccccn1)NNC(=O)c1ccc([N+](=O)[O-])cc1,inactive,

SMILES,Potency,"activation, negative = inhibition"
COc1ccccc1CNS(=O)(=O)c1cc(C(=O)NCc2ccccn2)c(Cl)cc1Cl,inactive,
Cc1cccc(NC(=O)Nc2ccc3c(c2)OCO3)n1,2240 nM (active),
CCCN(CC1CC1)C(=S)NC(=O)c1ccccc1Br,inactive,
Cc1ccc(NC(=O)Nc2ccccc2)c(Br)c1,1780 nM (active),
Nc1nonc1-c1noc(-c2ccc(Br)o2)n1,inactive,
O=C(NCCCn1ccnc1)c1cc(-c2ccccc2)on1,3980 nM (active),
C1=C(CCNc2ncnc3c2cnn3-c2ccccc2)CCCC1,2820 nM (active),
Cc1cnc(NC(=O)C2CCCC2)s1,inactive,
Clc1cccc(N=C2NN=C(c3ccc4c(c3)OCCO4)CS2)c1,3550 nM (active),
Cc1noc(C)c1COc1ccc(C(=O)NCCOc2ccccc2)cc1,inactive,
COc1ccc(CNC(=O)COc2ccccc2C(=O)c2cnn(-c3ccccc3)c2)cc1OC,inactive,
Cc1ccc(NC(=O)O/N=C/c2cccc([N+](=O)[O-])c2)cc1,inactive,
O=C(c1ccc2nc(N3CCOCC3)sc2c1)N1CCN(c2ccc(Cl)cc2)CC1,inactive,
Cc1ccc(F)c(NC(=O)CCOc2ccccc2C)c1,inactive,
CCc1cccc(NC(=O)COC(=O)c2cc(=O)c3ccccc3o2)c1,inactive,
CCN(CC)c1ccc(NC(=O)c2ccc(Cl)nc2)cc1,inactive,
CCCCc1ccc(NC(=S)NCCCN2CCOCC2)cc1,inactive,
CCCCCCCC(=O)OC(CN1CCCCCC1)CN1CCCC1=O (stereo not drawn),inactive,
N#CCC(=O)Nc1ccc(C(=O)OCC(=O)Nc2sc3c(c2C#N)CCCC3)cc1,inactive,
O=S(=O)(Nc1ccc2nc(N3CCOCC3)sc2c1)c1ccccc1,2820 nM (active),
O=C(c1ccc(Cl)cc1)c1cnc(Nc2ccccc2)s1,3980 nM (active),
CN(CC(=O)Nc1ccc(Cl)c(C(F)(F)F)c1)C(=O)CCC(=O)c1ccccc1,inactive,

SMILES,Potency,"activation, negative = inhibition"
CCn1c(SCC(=O)Nc2nc3ccc(OC)cc3s2)nnc1-c1ccoc1C,inactive,
Cc1cc(C)c2nc(SCC(=O)N(C)C3CCS(=O)(=O)C3)cc(C)c2c1 (stereo not drawn),inactive,
COC(=O)C1=CO[C@@H](O[C@@H]2O[C@H](CO)[C@@H](O)[C@H](O)[C@H]2O)C2C1C[C@H](O)[C@@H]2C (stereo partly drawn),inactive,
C=C1CCC(N(O)c2cc(C)on2)C(=C)CCC2C1CC2(C)C (stereo not drawn),inactive,
COc1ccc2oc(=O)c(C(=O)N3CCCc4ccccc43)cc2c1,inactive,
COc1ccc(NC(=O)CN(C)C(=O)c2cc(C3CC3)nn2-c2ccccc2)cc1,inactive,
Cc1cc(N2CCOCC2)nc(-c2ccc(Br)cc2)n1,inactive,
C=CCNC(=O)c1ccc(C)c(Br)c1,inactive,
Oc1ccccc1-c1cc(-c2ccc(Cl)cc2)n[nH]1,2510 nM (active),
O=C(NCCSc1ncc(-c2ccccc2)[nH]1)c1ccco1,inactive,
O=C(NCCc1ccc(F)cc1)c1ccc(S(=O)(=O)N2CCCCC2)cc1,inactive,
COc1ccc(N2CCN(C(=O)/C(C#N)=C/c3ccccc3)CC2)cc1,inactive,
CN(CC(=O)Nc1cccc(F)c1)C(=O)CC1CCCC1,inactive,
CCOC(=O)c1cc2c(nc1NC(=S)Nc1ccccc1)CC(C)(CC)OC2 (stereo not drawn),inactive,
O=C(CSc1nnc2ccccn12)c1ccccc1,2510 nM (active),
CC(=O)Nc1cccc(C(=O)OCC(=O)Nc2nnc(-c3ccccc3)o2)c1,inactive,
Cc1ccc2cc(/C=N/NC(=O)[C@@H]3CCCN3)c(Cl)nc2c1,inactive,
Cc1cccc(OCCC(=O)OCc2csc(CC(=O)Nc3ccccc3C)n2)c1,inactive,
COc1ccc(CCNC(=O)COC(=O)C2CC2C)cc1 (stereo not drawn),inactive,
CCN1C(=S)N[C@@H](c2cccc(C(F)(F)F)c2)C(C(=O)OC)=C1C,inactive,
